Data published in PubChem BioAssay.
Active and inactive are the calls of the source.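 How the source made its calls, unless noted: active means inhibition of the reporter signal at or above 50%; inactive means inhibition below 50%.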

Tests used:
[1] = inhibitors of TNFa-induced NFkB p65 translocation, primary screen, imaging, HUVEC, MLSMR starter and 10KST1 sets (AID 438;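 active means inhibition above 20% together with a positive visual image hit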;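 further: compound added about 3h40 before a 20 min TNFalpha stimulation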;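 on inhibition: signal is the nuclear over cytoplasmic p65 intensity ratio per well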); conditions: HUVEC TNFa-induced p65 nuclear translocation; cell count: measured here: nuclei count (cytotoxicity indicator), at 2.08 µM; inhibition: at 2 µM, stronger effect = higher value, 0% TNFa-plus-vehicle, 100% no-TNFa wells
[2] = inhibitors of mutant huntingtin aggregation, primary screen, imaging, exon1htt(103Q)mCFP cells, high-content imaging (AID 483;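 active means visual image review flags a hit and inhibition of aggregation exceeds 20%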;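 further: compound exposure lasted 3 days before fixation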;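 on nuclei count: percent of the per-plate median nuclei count of sample wells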); conditions: exon1htt(103Q)mCFP cell line, aggregate imaging, at 2 µM; inhibition of aggregation: stronger effect = higher value; nuclei count: measured here: cell count, toxicity
[3] = inhibitors of E-selectin induction by TNFa, primary screen, imaging, HUVEC, immunofluorescence, MLSMR starter and 10KST1 sets (AID 487;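 active means visually confirmed hit in the image check and inhibition above 20%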;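 on inhibition: signal is fraction of cell area covered by stained E-selectin grains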;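 on nuclei count: 100% = median nuclei count of all wells on the same plate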); conditions: HUVEC TNFalpha-induced E-selectin immunofluorescence imaging, at 2 µM; inhibition: stronger effect = higher value; nuclei count: measured here: cell number, toxicity
[4] = biological target: Voltage-gated potassium channel subunit beta-2 (Rattus norvegicus) (UniProt P62483); test: KvBeta enzyme negative modulators, primary screen, biochemical, NADPH fluorescence (AID 622;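 active means fluorescence slope higher than the sample average by over 3 SD, cut at about -0.22 in these data, passing the limit was not always enough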;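 further: slope of raw intensity against log time taken from 70 to 1610 s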); conditions: recombinant KvBeta, 4-cyanobenzaldehyde reduction, at 10 µM, stronger effect = higher value
[5] = biological target: Voltage-gated potassium channel subunit beta-2 (Rattus norvegicus) (UniProt P62483); test: KvBeta positive modulators, primary screen, biochemical, NADPH fluorescence (AID 623;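 active means NADPH fluorescence slope more negative than the mean of all samples by about 3 SD, 99.7% confidence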;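 further: fluorescence intensity change per second fitted from 20 to 320 s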); conditions: Recombinant KvBeta, NADPH fluorescence decrease slope, 10 min; at 10 µM; stronger effect = lower value
[6] = biological target: Alpha-2C adrenergic receptor (Homo sapiens) (UniProt P18825); test: modulators of alpha2C/GIRK thallium flux, primary screen, cell-based, HEK293 alpha2C/GIRK1/2 (AID 624;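 active means fluorescence slope after compound addition differing from the mean of all screened samples at 99.7% confidence, in either direction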;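 further: slope of fluorescence ratio to pre-addition baseline per second over 15 to 24 s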); conditions: thallium flux BTC fluorescence, at 10 µM, actives lie on both sides
[7] = inhibitors of Sendai virus-induced IRF3 signaling, primary screen, TLR/RLR signaling modifier project, cell-based, Sendai virus stimulus, luciferase, 10K MLSCN set (AID 602276;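 active means inhibition at or above 50% at 10 µM; inactive means inhibition below 50%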;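 further: firefly luciferase from ISG56 promoter only with Renilla not read in this screen; 0% = Sendai virus plus DMSO and 100% = medium plus DMSO without virus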); conditions: HEK293 RL24 IRF3 luciferase reporter, at 10 µM, stronger effect = higher value
[8] = inhibitors of poly I:C-induced TLR3 signaling, primary screen, cell-based, poly I:C stimulus, luciferase, 10K MLSCN set (AID 602277); conditions: HEK293-TLR3 RL24 IRF3 luciferase reporter, at 10 µM, stronger effect = higher value

Voltage-gated potassium channel subunit beta-2 (Rattus norvegicus), sequence (P62483 whole entry, looked up): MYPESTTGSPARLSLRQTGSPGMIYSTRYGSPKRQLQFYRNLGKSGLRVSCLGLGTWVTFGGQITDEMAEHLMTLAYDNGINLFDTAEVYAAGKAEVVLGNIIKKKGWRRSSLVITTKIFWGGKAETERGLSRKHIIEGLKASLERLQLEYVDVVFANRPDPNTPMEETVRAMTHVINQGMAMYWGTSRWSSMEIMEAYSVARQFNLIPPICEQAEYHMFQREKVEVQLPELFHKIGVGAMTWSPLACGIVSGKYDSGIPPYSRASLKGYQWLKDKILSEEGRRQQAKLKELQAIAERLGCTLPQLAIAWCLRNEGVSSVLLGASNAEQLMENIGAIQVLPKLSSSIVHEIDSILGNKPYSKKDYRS
Alpha-2C adrenergic receptor (Homo sapiens), sequence (P18825 whole entry, looked up): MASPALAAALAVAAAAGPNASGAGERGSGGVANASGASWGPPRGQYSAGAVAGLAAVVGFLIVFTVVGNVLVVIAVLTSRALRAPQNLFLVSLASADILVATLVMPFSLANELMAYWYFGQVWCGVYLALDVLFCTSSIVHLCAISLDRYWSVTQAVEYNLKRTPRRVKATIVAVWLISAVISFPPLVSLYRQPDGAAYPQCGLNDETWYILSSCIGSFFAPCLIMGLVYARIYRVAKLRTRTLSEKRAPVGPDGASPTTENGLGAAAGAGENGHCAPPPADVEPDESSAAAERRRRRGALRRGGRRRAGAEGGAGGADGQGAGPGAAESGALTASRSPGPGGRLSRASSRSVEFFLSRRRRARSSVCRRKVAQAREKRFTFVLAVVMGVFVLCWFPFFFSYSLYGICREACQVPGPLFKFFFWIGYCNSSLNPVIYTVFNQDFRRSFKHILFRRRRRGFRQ

Structure (SMILES)	cell count [1]	inhibition [1]	inhibition of aggregation [2]	nuclei count [2] [%]	inhibition [3]	nuclei count [3] [%]	fluorescence slope [4]	NADPH fluorescence slope [5]	slope [6]	inhibition [7]	inhibition [8]
CCn1c(C)c(CCC(=O)O)c(=O)n2nc(-c3ccccc3OC)cc12	400	7.4% (inactive)	0% (inactive)	103	-121% (inactive)	108	-0.548 (inactive)	-1.2e-05 (inactive)	0.00427 (inactive)	-9.14% (inactive)	2.68% (inactive)
Cc1ccc(S(=O)(=O)NCC(=O)N(CC(=O)NCc2ccccc2)CC2CCCO2)cc1 (centres undefined)	341	-16.5% (inactive)	14.8% (inactive)	107	-31.2% (inactive)	170	-0.599 (inactive)	1.2e-05 (inactive)	0.00602 (inactive)	12.2% (inactive)	15.3% (inactive)
CCC(=O)OCCn1c(=O)c2cc3c(=O)n(CCOC(=O)CC)c(=O)c3cc2c1=O	446	0% (inactive)	-19% (inactive)	94.4	-44.7% (inactive)	125	-0.483 (inactive)	2.7e-05 (inactive)	0.00378 (inactive)	-12.3% (inactive)	6.39% (inactive)
COCCn1c(C)cc(C(=O)CSc2nc3ccccc3c(=O)[nH]2)c1C	287	-9.5% (inactive)	-2.6% (inactive)	95.3	-22.3% (inactive)	114	-0.595 (inactive)	-3.8e-05 (inactive)	0.00437 (inactive)	-28% (inactive)	-89.1% (inactive)
CC(=O)NC(CCS(C)(=O)=O)C(=O)Nc1cc(C)on1 (centres undefined)	676	-2.9% (inactive)	26.2% (inactive)	62.5	-36.9% (inactive)	114	-0.533 (inactive)	2.6e-05 (inactive)	0.00682 (inactive)	25.9% (inactive)	7.35% (inactive)
Cc1cc(=O)n2nc(N3CCC(C(=O)N4CCN(Cc5ccccc5)CC4)CC3)sc2n1	450	-1% (inactive)	-0.2% (inactive)	113	-31.7% (inactive)	103	-0.329 (inactive)	-5.5e-05 (inactive)	0.00533 (inactive)	7.85% (inactive)	3.68% (inactive)
CCOC(=O)C1CCN(S(=O)(=O)c2cccc(-c3csc(C)n3)c2)CC1	234	4.4% (inactive)	8.1% (inactive)	97.1	32.4% (inactive)	89	-0.433 (inactive)	-0.000124 (inactive)	0.0037 (inactive)	14.1% (inactive)	2.04% (inactive)
CCOC(=O)Cc1cc(=O)n2[nH]c(C)c(-c3ccc(OC)cc3)c2n1	652	-0.3% (inactive)	19.2% (inactive)	94	0.6% (inactive)	102	-0.301 (inactive)	1.1e-05 (inactive)	0.00404 (inactive)	14.2% (inactive)	22.5% (inactive)
CSc1nc2ccccc2c(=O)n1N	618	7.8% (inactive)	12.4% (inactive)	90.5	28.4% (inactive)	84.2	-0.404 (inactive)	-1.3e-05 (inactive)	0.00832 (inactive)	13% (inactive)	19% (inactive)
c1ccc2oc(SCc3cn4ccccc4n3)nc2c1	612	12.6% (inactive)	16.1% (inactive)	99.8	-30.4% (inactive)	132	-0.506 (inactive)	-4.1e-05 (inactive)	0.00508 (inactive)	-46.4% (inactive)	-151% (inactive)
CCN(CC(=O)NC1CCS(=O)(=O)C1)C(=O)C(c1ccccc1)c1ccccc1 (centres undefined)	887	3.8% (inactive)	-12.1% (inactive)	105	-74.7% (inactive)	130	-0.261 (inactive)	-5e-05 (inactive)	0.00562 (inactive)	6.14% (inactive)	5.12% (inactive)
CCn1c(=O)c(C(=O)Nc2cccnc2)c(O)c2ccccc21	362	4.1% (inactive)	7% (inactive)	105	-39.9% (inactive)	107	-0.465 (inactive)	-4.5e-05 (inactive)	0.00569 (inactive)	-1.35% (inactive)	-9.19% (inactive)
O=C(CN1C(=O)CSC1=O)N1CCc2ccccc2C1	324	4.8% (inactive)	14% (inactive)	101	0.8% (inactive)	107	-0.423 (inactive)	-5.1e-05 (inactive)	0.00367 (inactive)	6.34% (inactive)	31% (inactive)
CC(=O)c1coc2ccc(OCC(=O)O)cc12	678	-11.2% (inactive)	-4.6% (inactive)	110	-42.3% (inactive)	110	-0.598 (inactive)	-4.1e-05 (inactive)	0.00474 (inactive)	6.78% (inactive)	15.6% (inactive)
